The source of these data is PubChem BioAssay AID2283304 (EPA ToxCast).

Molecules are shown by their SMILES. Inconclusive results are not listed. Active and inactive are the calls of the source. The calls were made as follows: active = hit-call score of the fitted dose curve at least 0.9, where 1 is the maximum; inconclusive = response in the unintended direction; inactive = score below 0.9.

Chain of rat Galanin Receptor, Galr1 (gene 50577) (Q62805 whole entry, looked up): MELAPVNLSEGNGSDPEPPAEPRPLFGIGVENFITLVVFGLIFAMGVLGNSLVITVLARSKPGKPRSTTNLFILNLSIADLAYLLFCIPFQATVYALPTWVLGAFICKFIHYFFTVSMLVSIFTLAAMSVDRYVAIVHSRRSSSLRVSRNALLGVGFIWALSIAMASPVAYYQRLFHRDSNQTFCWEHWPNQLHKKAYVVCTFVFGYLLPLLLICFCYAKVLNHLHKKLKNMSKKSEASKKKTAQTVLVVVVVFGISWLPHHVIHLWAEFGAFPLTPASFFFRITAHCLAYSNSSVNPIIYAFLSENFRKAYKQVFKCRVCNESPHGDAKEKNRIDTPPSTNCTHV

This assay has as its target rat Galanin Receptor, Galr1 (gene 50577) (UniProt Q62805). The experiment in a line: NVS_GPCR_rGalanin: NovaScreen (NVS) G Protein-Coupled Receptor Assay for rat Galanin Receptor. As to the method:
NVS_GPCR_rGalanin is a biochemical, single-readout assay that uses extracted gene-proteins from Rat brain membranes in a tissue-based cell-free assay. Measurements were taken 2 hours after chemical dosing in a 96-well plate.NVS_GPCR_rGalanin is one of one assay component(s) measured or calculated from the NVS_GPCR_rGalanin assay. It is designed to make measurements of radioligand binding, a form of binding reporter, as detected with scintillation counting signals by Filter-based radiodetection technology.Data from the assay component NVS_GPCR_rGalanin was analyzed into 1 assay endpoint. This assay endpoint, NVS_GPCR_rGalanin, was analyzed in the positive analysis fitting direction relative to DMSO as the negative control and baseline of activity. Using a type of binding reporter, loss-of-signal activity can be used to understand changes in the binding as they relate to the gene Galr1. Furthermore, this assay endpoint can be referred to as a primary readout, because the performed assay has only produced 1 assay endpoint. To generalize the intended target to other relatable targets, this assay endpoint is annotated to the gpcr intended target family, where the subfamily is rhodopsin-like receptor.
Binding assays used specific radioligands (tritiated, iodinated) with non-radioactive competitive displacement ligands in agonist or antagonist protocols (as indicated) and various reference compounds and inhibitors to titrate specific binding to receptors and transporters. Most enzyme assays (CYPs, kinases, phosphatases, proteases, HDACs) used recombinant protein and specific substrates (fluorescence mostly, some colorimetric and radioactive) and inhibitors, followed by a biochemical separation of substrate and product. All assays for the biochemical HTS were initially run in duplicate at a single concentration (10 uM for CYP450 assays and 25 uM for all others). Assay-chemical combinations meeting a pre-defined threshold (e.g., 30% inhibition and other criteria defined below) were then run in singleton concentration-response format with maximum concentration of 20 uM for CYPs and 50 uM for all others. Each assay was run with positive and negative controls, and concurrent controls on every plate. The follow-up (secondary) screen tested active chemical-pairs in concentration series, as well as a few additional assays not tested in the primary screen, some selected negative inactives, and several cases re-run in the concentration series for confirmatory purposes.
`CCC[CH2][Sn]([Cl])([CH2]CCC)[CH2]CCC`: the AC50 – broadly, the concentration at which the activity in the assay is half-maximal – was 3.99 µM (active). As to `O=c1ccc2ccccc2o1`, the call was inactive. Regarding `O=C(O)C1C(C(=O)O)C2(Cl)C(Cl)=C(Cl)C1(Cl)C2(Cl)Cl` (stereo unspecified), the outcome was inactive. The same measure, in the same setting: the result for `CC(C)=CCCC(C)=CC=O` reads “inactive”. On the same count and under the same terms, for `c1ccc2c(c1)-c1cccc3c1c-2cc1ccccc13` the value was “inactive”; for `CCCCCCCCCCC`, “inactive”; for `CCCCCCCCCCO`, “inactive”.

With `Cc1cc(O)ccc1Cl`, the result was inactive.

In the case of `CC(C)NCC(O)c1ccc(O)c(O)c1` (stereo unspecified), the compound was classed as inactive. Regarding `C=CCC1=C(C)C(OC(=O)C2C(C=C(C)C)C2(C)C)CC1=O` (stereo unspecified), the outcome was inactive. With `CC(C)(c1ccccc1)c1ccc(O)c(C(C)(C)c2ccccc2)c1`, the compound was classed as inactive. The same measure, in the same setting: for `CCN1CCC2(CC1)COc1cc3c(cc12)N(C(=O)c1ccc(-c2ccc(-c4nnc(C)o4)cc2C)cc1)CC3` the value was “inactive”; for `Cc1cccc(C)c1O`, “inactive”. Still for that read-out and setting: for `COS(C)(=O)=O` the value was “inactive”. Turning to `CN(C)C(=O)Cl`, the outcome was inactive.

With `CCCCc1ccc2c(n1)[C@@H](c1ccc(OC)cc1C[C@H](C)C(=O)O)[C@H](C(=O)O)[C@H]2c1ccc2c(c1)OCO2`, the outcome was inactive.
